MCF10A rereplic = inducers of DNA re-replication in MCF 10A breast cells; MCF 10A DNA re-replication, Hoechst nuclear intensity, 48 h; Potency, µM (series often up to 46.1 µM), most hits filed as activators; AID 624296; 2.9% of 350,000 active; note: nearly all actives have a fitted effect of over 50% in size
SW480 rerep = induces DNA re-replication in SW480 colon adenocarcinoma cells. SW480 DNA re-replication, Hoechst DNA content imaging, 48 h. Potency, µM (highest dose often 46.1 µM), usual class: activators. 1.8% of 340,000 active; note: nearly all actives have a fitted effect of over 55% in size
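250 cells/well; 23 nL cpd via pin tool; 48 hr, 37 C, 5% CO2; Hoechst 40 min; imager read of total nuclear intensity, ex 405/em 500-530 nm.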
Gal4-VP16 FLuc = inhibits Gal4-VP16 luciferase reporter, ROR gamma counter-screen; 3.5% of 310,000 active; AID 2546; Drosophila S2 Gal4-VP16 UAS-luciferase, luminescence, 20 h; Potency, µM (titrated, usually from 53.6 µM), actives largely listed as inhibitors;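 note: Gal4-VP16 expression switched on by copper sulfate through the metallothionein promoter; nearly all actives have a fitted effect of over 50% in size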
ELG1 repair inh = ELG1-dependent DNA repair inhibition; 2.3% of 330,000 active; HEK293T ELG1-luciferase reporter, luminescence, 16 h; DNA damage induced by 5-fluorouridine; AID 504467; Potency, µM (series often up to 46.1 µM), actives largely listed as inhibitors; note: nearly all actives have a fitted effect of over 55% in size
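Luminescence from the luciferase reporter, measured 30 min after ONE-Glo reagent at room temperature, was the read-out. Beforehand, 2,000 cells per well were exposed for 16 hr at 37 °C to 5-fluorouridine together with compound or vehicle.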
RORg inh = inhibitors of mouse ROR gamma transcriptional activity. P51450. Drosophila S2 Gal4-RORgamma UAS-luciferase reporter, 20 h. Potency, µM (top dose mostly 53.6 µM), actives largely listed as inhibitors. 5.4% of 310,000 active. AID 2551; note: nearly all actives have a fitted effect of over 60% in size
Target sequence (P51450 whole entry, looked up, the tested form may be a part): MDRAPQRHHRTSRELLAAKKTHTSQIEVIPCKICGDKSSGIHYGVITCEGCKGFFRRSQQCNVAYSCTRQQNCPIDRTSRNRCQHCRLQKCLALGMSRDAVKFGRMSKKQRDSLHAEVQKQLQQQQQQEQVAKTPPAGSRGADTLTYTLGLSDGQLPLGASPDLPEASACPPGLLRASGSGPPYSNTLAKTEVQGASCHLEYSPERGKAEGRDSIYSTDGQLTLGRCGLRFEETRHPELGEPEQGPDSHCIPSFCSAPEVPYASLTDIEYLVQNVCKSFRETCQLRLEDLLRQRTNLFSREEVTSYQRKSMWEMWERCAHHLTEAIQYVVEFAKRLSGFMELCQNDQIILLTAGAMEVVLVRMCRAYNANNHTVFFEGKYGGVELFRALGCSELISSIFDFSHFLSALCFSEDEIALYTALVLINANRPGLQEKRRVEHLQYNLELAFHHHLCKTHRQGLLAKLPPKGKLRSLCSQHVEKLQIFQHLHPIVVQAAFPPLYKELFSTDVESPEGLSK
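Drosophila S2 cells stably expressing Gal4-DBD/mouse RORγ fusion under metallothionein promoter plus UAS-luciferase; compound 1 h, then 700 uM CuSO4 induction for 20 h at ambient temperature; inhibition read as reduced luminescence.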
Each line names hits and unclear results; the compound was inactive in the other large screens. A selection: hits, their analogues and other compounds. The true share with any hit is near 10%. Calls come from the whole dose curve; as a rule, active = well fitted curve in the direction sought with a large enough effect; inconclusive = small, poorly fitted or top-dose-only effect, or another doubt; inactive = no such curve, though single readings can be large; an effect the other way counts as inactive or inconclusive.

CC(C)COC[C@H](CN(Cc1ccccc1)c1ccccc1)N1CCCC1	none (no result: MCF10A rereplic, SW480 rerep, ELG1 repair inh)
Cc1ccc(C(=O)c2coc3c2C(=O)C(=O)c2ccccc2-3)cc1	Gal4-VP16 FLuc inconclusive, ELG1 repair inh inconclusive, RORg inh inconclusive
c1ccc(CN2c3ccccc3-c3nc4ccccc4n3C2c2ccccn2)cc1 (stereo unspecified)	ELG1 repair inh inconclusive, RORg inh 16µM
CNC(=S)N(CCc1cccc(C)c1)Cc1cc2cc(OC)c(OC)cc2[nH]c1=O	ELG1 repair inh 13µM
CCOc1ccc(C(C)NC(=S)NCc2ccc(F)cc2)cc1 (stereo unspecified)	Gal4-VP16 FLuc 3.16µM, ELG1 repair inh inconclusive, RORg inh 3.55µM
COc1cccc(/C=N/NC(=O)CCn2cnc3ccccc32)c1	MCF10A rereplic inconclusive, SW480 rerep 3.7µM
CCOc1ncccc1C(=O)NNC(=O)c1cccc(S(=O)(=O)Nc2ccc(OC)cc2)c1	none
O=C(c1ccco1)N1CCC(c2nc3c(nnn3Cc3ccc(F)cc3)c(=O)[nH]2)CC1	ELG1 repair inh inconclusive
CCCCCCCCCCCCCCCCCCCCCC(=O)Nc1ccn([C@@H]2O[C@H](CO)[C@@H](O)[C@@H]2O)c(=O)n1	SW480 rerep inconclusive (no result: ELG1 repair inh)
O=C(COC(=O)c1ccccc1[N+](=O)[O-])NNC(=O)c1cccs1	none (no result: Gal4-VP16 FLuc, RORg inh)
CC1=C(C)C(c2ccccc2)NC(=S)N1 (stereo unspecified)	RORg inh 5µM
CCOC(=O)c1c(S(=O)(=O)NCC(=O)Nc2ccc(OC)cc2)c(C)n(C)c1C	none
COc1ccc(C=O)cc1COc1ccc([N+](=O)[O-])c(C)c1	MCF10A rereplic inconclusive, SW480 rerep 14.6µM
Oc1cccc2c(NC(=S)Nc3ccc(OC(F)F)cc3)cccc12	Gal4-VP16 FLuc 11µM, RORg inh inconclusive
O=S1(=O)N=C(Nc2nncs2)c2ccccc21	Gal4-VP16 FLuc 10µM, RORg inh inconclusive
COc1ccc(N2C3=C(C(=O)CC(C)(C)C3)C(c3ccccc3OC)C3=C2CC(C)(C)CC3=O)cc1	MCF10A rereplic 16µM, SW480 rerep 18µM, ELG1 repair inh inconclusive
Cc1ccccc1Nc1nnc(SCc2nc3ccccc3c(=O)[nH]2)s1	none (no result: MCF10A rereplic, SW480 rerep)
O=C(Nc1nn(Cc2ccc(Cl)cc2)cc1Br)c1ccc(COc2ccccc2Cl)o1	ELG1 repair inh 18µM
Cc1sc2ncnc(NCc3ccccc3)c2c1C	Gal4-VP16 FLuc 18µM, ELG1 repair inh inconclusive
CSCCC(NC(=O)c1ccccc1)C(=O)Nc1ccc(NC(C)=O)cc1 (stereo unspecified)	none (no result: MCF10A rereplic, SW480 rerep)
COc1ccc(/C=C2\CCC/C(=C\c3ccc(OC)c(OC)c3OC)C2=O)c(OC)c1OC	ELG1 repair inh 23µM
Cc1ccc(Sc2nc(-c3ccccc3)nnc2C(F)(F)F)cc1	MCF10A rereplic 8.2µM, SW480 rerep inconclusive, RORg inh inconclusive
COC(=O)c1ccc(S(=O)(=O)c2ccc(Cl)cc2)c(N)c1	MCF10A rereplic inconclusive
COCCNC(=O)NC(=O)COC(=O)c1cccn1C	MCF10A rereplic inconclusive, ELG1 repair inh inconclusive
COc1ccc(C)cc1Nc1c2c(nc3ccccc13)CCC2	MCF10A rereplic 1.6µM, SW480 rerep 2.9µM, Gal4-VP16 FLuc inconclusive, ELG1 repair inh inconclusive
COc1ccc(C)cc1NC(=O)c1cc(S(=O)(=O)N2CCCCC2)ccc1N1CCOCC1	ELG1 repair inh 15µM (no result: Gal4-VP16 FLuc, RORg inh)
Cc1cc(C)cc(C(=O)OCC(=O)NCc2cccs2)c1	RORg inh inconclusive
CC#CC[N+](C)(CC#CC)CC(=O)c1ccccc1	none
Nn1c(=S)[nH]c2sc3c(c2c1=O)CCCC3	none (no result: Gal4-VP16 FLuc, ELG1 repair inh, RORg inh)
O=C1c2sc3nc4n(c(=O)c3c2CCC1Br)CCCCC4 (stereo unspecified)	SW480 rerep inconclusive, Gal4-VP16 FLuc 20µM, ELG1 repair inh inconclusive, RORg inh 10µM
COc1cc(Cl)ccc1NC(=O)COc1ccccc1C(=O)N1CCN(c2ccc(O)cc2)CC1	ELG1 repair inh 13µM
Cc1cn([C@H]2C[C@H](O)[C@@H](CCC(=O)NCCc3cnc[nH]3)O2)c(=O)[nH]c1=O	none (no result: Gal4-VP16 FLuc, ELG1 repair inh, RORg inh)
COc1ccc(C(=O)N2CCN(c3cccc(Cl)c3)CC2)c(OC)c1	MCF10A rereplic 18µM, SW480 rerep inconclusive

From PubChem
